In PubChem BioAssay (NCI):
About 83,000 compounds went through this panel and 20% of them were active in at least one assay; those are over-represented in the sample as a whole.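 Cell lines were cultured in 96-well plates, exposed to a single compound concentration, and assessed for percent growth 48 hours later.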 A number with no mark means an inactive call. Calls of active or inactive are those of the source. The calls were made as follows: active = growth percent below 10; inactive = the rest.

test system: MDA-MB-468 breast; assay: NCI-60 one-dose screen, 48 h (100 = growth as untreated, 0 = no growth, -100 = all killed); details: 10 µM unless noted

| Compound | growth |
| --- | --- |
| CC(=O)NCc1cc(C)c(C)cc1C | 93.4% |
| CCOC(=O)c1cc(C(=O)c2cc(OC)cc(OC)c2)n2ncccc12 | 26.3% |
| NC(N)=N/N=C(\c1ccccc1)C(O)c1ccccc1 (stereo unspecified) | 99.8% |
| COc1ccc(-c2nc3ccc(-c4nc5ccc(N6CCN(c7ccncc7)CC6)cc5[nH]4)cc3[nH]2)cc1OC | -46.3% (active) |
| CCOc1cc(N)ccc1C(=O)NCCCN(CC)CC | 85% |
| Cc1nc2sc(C(=O)Nc3ccccc3)c(N)c2cc1C(O)c1ccccc1 (stereo unspecified) | 3.45% (active) |
| Cc1ccccc1-c1nc(C(Cl)Cl)nc2cc(-c3ccccc3)nn12 | 52.7% |
| Cc1ccc(-c2cc(-c3ccc(N(C)C)cc3)n3c(n2)nc2ccccc23)cc1 | -0.434% (active) |
| COc1ccc(-c2cc(-c3cccs3)n(N=O)c(=O)c2C#N)cc1 | 99.5% |
| COc1ccc(-c2cc(-c3ccc(Cl)cc3)nc(SCCCC(=O)NO)n2)cc1OC | -55.5% (active) |
| Cc1cc(NS(=O)(=O)c2ccc(NC(=O)CSc3nc4ccccc4c(=O)n3-c3ccccc3)cc2)no1 | 91% |
| C=CCn1c(C)nc2cc(Nc3nc(N4CCCC4)nc4ccccc34)ccc21 | 105% |
| C[C@@H]1C[C@H]2C(=O)O[C@@H](C)[C@H](NC(=O)[C@H](Cc3cc(F)cc(F)c3)NC(=O)Nc3ccc(C4CC4)cc3F)C(=O)N3CCC[C@H]3C(=O)N3CCCC[C@H]3C(=O)N[C@@H](C)C(=O)N2C1 | -16.1% (active) |
| O=C1Nc2ccccc2Oc2ccc(S(=O)(=O)CC3CO3)cc21 (stereo unspecified) | -5.7% (active) |
| CCCCOc1nc2ccc(Cl)cc2cc1/C=C/C(=O)/C=C/c1ccc(OC)cc1 | 113% |
| Cn1ccnc1C(=O)/C=C/c1ccc(CC(=O)Nc2ccc(Cl)cc2)cc1 | -15.4% (active) |
| O=C(CNc1cccnc1)Nc1ccc(C(=O)/C=C/c2ccc(Cl)cc2)cc1 | 91.9% |
| CC1CCN(C(=S)SCC(=O)NC(=O)c2ccccc2)CC1 | 119% |

| Compound | growth |
| --- | --- |
| CCC(C)[C@@H]1NC(=O)[C@@H]2CCCN2C(=O)[C@H](Cc2ccccc2)NC(=O)[C@@H]2CCCN2C(=O)[C@H](Cc2ccccc2)NC(=O)[C@@H]2CCCN2C(=O)[C@H](Cc2ccccc2)NC1=O (stereo partly specified) | 116% |
| Cc1cc(I)nc2ccccc12 | 109% |
| COc1cc(/C=C/CO)cc(OC)c1O[C@@H]1O[C@H](CO)[C@@H](O)[C@H](O)[C@H]1O | 91.9% |
| CCN(CC)CCOc1ccc(C(=C(c2ccccc2)C2CCCC2)c2ccc(OCCN(CC)CC)cc2)cc1 | -77.5% (active) |
| CC(=O)[C@@]12O[C@](C)(c3ccccc3)O[C@@H]1CC1C3CCC4=CC(=O)CC[C@]4(C)C3CC[C@@]12C (stereo partly specified) | 32.8% |
| CC(=O)NCC(=O)N1[C@@H]2CC[C@H]1c1ccc(Nc3ncc(C(F)(F)F)c(NC4CCC4)n3)cc12 | 72% [2.5 µM] |
| [2H]C1([2H])NC([2H])([2H])C([2H])([2H])N(c2ccc(Nc3ncc4cc(C(=O)N(C)C)n(C5CCCC5)c4n3)nc2)C1([2H])[2H] | 99.5% |
| C/C(=C\CCc1ccoc1)CC/C=C(\C)CCCNc1ccc(F)cc1 | 89.8% |
| COc1ccc2c(-c3ccc(F)cc3)c(C#N)c(=NC(C)=O)oc2c1 | -8.32% (active) |
| CCOc1ccc2c(c1)/C(=C\C=C\C1CC(C)C3CC(OCC)CCC3N1CC)CC(C)N2CC (stereo unspecified) | -37.3% (active) |
| O=C1Cc2cc(CCN3CCN(CCOCCO)CC3)c(Cl)cc2N1Cc1ccc(-c2ccccc2-c2nn[nH]n2)cc1 | 82.7% |
| O=c1c2cccc3c(NC4CCCCC4)ccc(c32)c2nc3ccccc3n12 | -4.69% (active) |
| Fc1cc(F)cc(NNC(=S)c2ccccc2)c1 | 43.5% |
| O=C1NC(=O)c2cc([N+](=O)[O-])ccc21 | 96.1% |
| COc1cc2c3c(n(CCCN4CCCCC4)c(=O)c2cc1OC)-c1cc2c(cc1C3=O)OCO2 | -84% (active) |
| C#Cc1cccc(NC(=O)Nc2ccc(NC(=O)CCl)cc2)c1 | -53.7% [8.25 µM] (active) |
| COc1ccc(CCN2C(=O)/C(=C/c3ccc(C4Oc5ccccc5C5CC(c6ccccc6)=NN54)cc3)SC2=S)cc1 (stereo unspecified) | 118% |
| COC(=O)[C@@H]1[C@H](O)[C@H](C)[C@H](O)[C@H](C)/C=C\C=C(C)C(=O)Nc2c(C)c(OC(C)=O)c3c(c2O)C(=O)C(C)=C2OCOC(=C23)C(C)=C[C@@](C)(O)[C@H](O)[C@@H](C)[C@H]1OC(C)=O | 110% |
